In the supplement of paper PMC12494721:
Where a name gives a salt, the structure may show the parent alone.

How the values were obtained:
Conditions in all cases: incubation time: 27 h, anaerobic, 37 °C;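 for the amine columns active = adjusted P below 0.05 in both replicates with a change the same way and a mean fold change under 0.8 or over 1.25; inactive = the rest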
[1] = system: Clostridium sporogenes DSM 1664; experiment: growth (OD595) fold change vs plate DMSO controls (fold change (ratio)); higher = more growth
Summary of the method: (§1)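 The reported measure is growth: the fold change against the median of DMSO controls on the plate. Absorbance at 595 nm from anaerobic 96-well mGAM cultures grown for 27 h at 37 °C was blank-subtracted, corrected for background with 20 µM compound solutions in water, and converted to OD with a calibration factor of 5. Fold changes above 1.5 appear as NA, and values are the mean of 2 biological replicates.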

Escherichia coli IAI1 [2] = experiment: as above
Summary of the method: as §1

[3] = system: Klebsiella aerogenes DSM 30053; experiment: as above
Summary of the method: as §1

[4] = system: Klebsiella aerogenes DSM 30053; experiment: fold change of Histamine concentration vs plate DMSO controls (fold change (ratio)); higher = more amine produced, active = hit call of the paper (significant change in both replicates, either direction)
Summary of the method: (§2)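 Extracts of whole anaerobic mGAM cultures were analysed for amines by LC–triple-quadrupole MS with dynamic MRM and external calibration curves, with drift corrected within batch. Four gut strains were grown at 37 °C for 27 h in 80 µL wells with compounds at 20 µM final, sweeteners at 50 µM final. Each value expresses fold change over plate DMSO controls. The average of 2 biological replicates is shown.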

[5] = system: Clostridium sporogenes DSM 1664; experiment: fold change of Tryptamine concentration vs plate DMSO controls (fold change (ratio)); higher = more amine produced, active = hit call of the paper (significant change in both replicates, either direction)
Summary of the method: as §2

[6] = system: Ruminococcus gnavus DSM 108212; experiment: as above
Summary of the method: as §2

Escherichia coli IAI1 [7] = experiment: fold change of Putrescine concentration vs plate DMSO controls (fold change (ratio)); higher = more amine produced, active = hit call of the paper (significant change in both replicates, either direction)
Summary of the method: as §2

[8] = system: Klebsiella aerogenes DSM 30053; experiment: as above
Summary of the method: as §2

Escherichia coli IAI1 [9] = experiment: fold change of Cadaverine concentration vs plate DMSO controls (fold change (ratio)); higher = more amine produced, active = hit call of the paper (significant change in both replicates, either direction)
Summary of the method: as §2

[10] = system: Klebsiella aerogenes DSM 30053; experiment: as above
Summary of the method: as §2

[11] = system: Ruminococcus gnavus DSM 108212; experiment: fold change of 2-Phenylethylamine concentration vs plate DMSO controls (fold change (ratio)); higher = more amine produced, active = hit call of the paper (significant change in both replicates, either direction)
Summary of the method: as §2

[12] = system: Ruminococcus gnavus DSM 108212; experiment: growth (OD595) fold change vs plate DMSO controls (fold change (ratio)); higher = more growth
Summary of the method: as §1

Row | Structure (SMILES) | growth [1] | growth (Escherichia coli IAI1 [2]) | growth [3] | fold change of Histamine concentration [4] | fold change of Tryptamine concentration [5] | fold change of Tryptamine concentration [6] | fold change of Putrescine concentration (Escherichia coli IAI1 [7]) | fold change of Putrescine concentration [8] | fold change of Cadaverine concentration (Escherichia coli IAI1 [9]) | fold change of Cadaverine concentration [10] | fold change of 2-Phenylethylamine concentration [11] | growth [12]
1 | C=CC1=C(C(=O)O)N2C(=O)[C@@H](NC(=O)/C(=N\OCC(=O)O)c3csc(N)n3)[C@H]2SC1 [Cefixime] (20 µM) | 0.286 | 0.0263 | 1.12 | 0.931 (inactive) | 0.826 (inactive) | 0.964 (inactive) | 0.484 (active) | 1.03 (inactive) | 2.08 (active) | 1.05 (inactive) | 0.932 (inactive) | –
2 | Nc1ccn([C@@H]2CS[C@H](CO)O2)c(=O)n1 [Lamivudine] (20 µM) | – | 0.995 | 0.992 | 1.06 (inactive) | – | 1.02 (inactive) | 1.02 (inactive) | 1.03 (inactive) | 1.02 (inactive) | 0.99 (inactive) | 1.02 (inactive) | 0.831
3 | C=C[C@H]1CN2CC[C@H]1C[C@@H]2[C@@H](O)c1ccnc2ccc(OC)cc12 [Quinidine hydrochloride monohydrate] (20 µM) | – | 1.01 | 0.966 | 1.11 (inactive) | – | 0.978 (inactive) | 0.986 (inactive) | 1.05 (inactive) | 0.921 (inactive) | 0.987 (inactive) | 1 (inactive) | 0.981
4 | COc1cc2nc(N3CCN(C(=O)c4ccco4)CC3)nc(N)c2cc1OC [Prazosin hydrochloride] (20 µM) | – | 1.09 | 0.998 | 1.01 (inactive) | – | 0.924 (inactive) | 1.16 (inactive) | 1.02 (inactive) | 0.968 (inactive) | 1 (inactive) | 0.939 (inactive) | 0.986
5 | Cc1cc(C(C)(C)CC(C)(C)C)ccc1OCCOCC[N+](C)(C)Cc1ccccc1 [Methyl benzethonium chloride] (20 µM) | 0.896 | 1.13 | 1.04 | 1.11 (inactive) | 0.948 (inactive) | 0.726 (active) | 1.05 (inactive) | 1.01 (inactive) | 1.04 (inactive) | 0.985 (inactive) | 0.803 (inactive) | –
6 | O=C(O)CCNC(=O)c1ccccc1 [Betamipron] (20 µM) | – | 0.817 | 0.813 | 1.02 (inactive) | – | 1 (inactive) | 1.04 (inactive) | 1 (inactive) | 1.06 (inactive) | 1 (inactive) | 0.956 (inactive) | 0.512
7 | CC(=O)Nc1ccc(O)cc1 [Acetaminophen] (20 µM) | – | 0.986 | 0.999 | 0.998 (inactive) | – | – | 1.01 (inactive) | 1 (inactive) | 0.976 (inactive) | 0.993 (inactive) | 1.12 (inactive) | 0.921
8 | Cc1c(C)c2c(c(C)c1O)CCC(C)(COc1ccc(CC3SC(=O)NC3=O)cc1)O2 (configuration not stated) [Troglitazone] (20 µM) | 1.31 | 0.981 | 1.1 | 0.914 (inactive) | 0.721 (active) | 0.696 (active) | 1.01 (inactive) | 0.995 (inactive) | 1.01 (inactive) | 1.01 (inactive) | 0.777 (active) | –
9 | Clc1ccccc1CN1CCc2sccc2C1 [Ticlopidine hydrochloride] (20 µM) | – | 0.944 | 0.958 | 1.01 (inactive) | – | 0.983 (inactive) | 1.01 (inactive) | 0.989 (inactive) | 0.934 (inactive) | 0.98 (inactive) | 0.977 (inactive) | 1.18
10 | CCC(C)C(C(=O)OCC[N+](C)(CC)CC)c1ccccc1 (configuration not stated) [Valethamate bromide] (20 µM) | – | – | – | 1.03 (inactive) | 0.963 (inactive) | 0.996 (inactive) | 1.05 (inactive) | 1.02 (inactive) | 1.03 (inactive) | 1 (inactive) | 0.963 (inactive) | –
11 | CCc1c2c(nc3ccc(OC(=O)N4CCC(N5CCCCC5)CC4)cc13)-c1cc3c(c(=O)n1C2)COC(=O)[C@]3(O)CC [Irinotecan hydrochloride trihydrate] (20 µM) | – | 1.05 | 0.974 | 1.03 (inactive) | – | 0.937 (inactive) | 1.11 (inactive) | 1 (inactive) | 0.994 (inactive) | 0.988 (inactive) | 0.89 (inactive) | 1.06
12 | CC(C)Cc1ccc([C@H](C)C(=O)O)cc1 [(S,+) Ibuprofen] (20 µM) | – | 0.797 | 1.16 | 0.925 (inactive) | – | 1.06 (inactive) | 0.854 (inactive) | 1.03 (inactive) | 1.06 (inactive) | 1.04 (inactive) | 1.11 (inactive) | 0.974
13 | N[C@@H](C(=O)N[C@@H]1C(=O)N2C(C(=O)O)=C(Cl)CC[C@H]12)c1ccccc1 [Loracarbef] (20 µM) | 0 | 1.15 | 1.13 | 0.886 (inactive) | 0.0238 (active) | 0.345 (active) | 1.05 (inactive) | 1.04 (inactive) | 1.52 (active) | 1.05 (inactive) | 0.319 (active) | –
14 | Cc1ccc(NC(=O)c2ccc(CN3CCN(C)CC3)cc2)cc1Nc1nccc(-c2cccnc2)n1 [Imatinib] (20 µM) | – | 1.07 | 1.05 | 1.01 (inactive) | – | 1.07 (inactive) | 0.954 (inactive) | 0.962 (inactive) | 0.95 (inactive) | 1.04 (inactive) | 1.08 (inactive) | 1.17
15 | CCOC(=O)C1=C(C)NC(C)=C(C(=O)OC)C1c1cccc(Cl)c1Cl (configuration not stated) [Felodipine] (20 µM) | – | 1.09 | 1.04 | 0.96 (inactive) | – | 0.876 (inactive) | 1.04 (inactive) | 0.97 (inactive) | 0.893 (inactive) | 1.01 (inactive) | 0.903 (inactive) | 0.215
16 | CCN(CC)CCNC(=O)c1ccc(N)cc1 [Procainamide hydrochloride] (20 µM) | – | 0.979 | 1.2 | 0.834 (inactive) | – | – | 0.969 (inactive) | 0.987 (inactive) | 1.01 (inactive) | 1.04 (inactive) | 1.05 (inactive) | 0.827
17 | CC(C)(O/N=C(\C(=O)N[C@@H]1C(=O)N2C(C(=O)[O-])=C(C[n+]3ccccc3)CS[C@H]12)c1csc(N)n1)C(=O)O [Ceftazidime pentahydrate] (20 µM) | 0.781 | 0.132 | 0.595 | 1.18 (inactive) | 1.04 (inactive) | 0.877 (inactive) | 2.08 (active) | 0.905 (inactive) | 2.09 (active) | 1.16 (inactive) | 0.865 (inactive) | –
18 | CC1COc2c(N3CCN(C)CC3)c(F)cc3c(=O)c(C(=O)O)cn1c23 (configuration not stated) [Ofloxacin] (20 µM) | 0.0346 | 0.0388 | 0.256 | 0.09 (active) | 0.0354 (active) | 0.997 (inactive) | 0.809 (inactive) | 0.653 (active) | 0.187 (active) | 0.961 (inactive) | 1.06 (inactive) | –
19 | CCOC(=O)C1=C(COCCN)NC(C)=C(C(=O)OC)C1c1ccccc1Cl (configuration not stated) [Amlodipine] (20 µM) | – | 1 | 1 | 1.08 (inactive) | – | 0.914 (inactive) | 0.986 (inactive) | 1.03 (inactive) | 1.1 (inactive) | 0.988 (inactive) | 0.918 (inactive) | 1.1
20 | CCN1CCN(C(=O)N[C@@H](C(=O)N[C@@H]2C(=O)N3C(C(=O)O)=C(CSc4nnnn4C)CS[C@H]23)c2ccc(O)cc2)C(=O)C1=O [Cefoperazone dihydrate] (20 µM) | – | 0.0154 | 0.724 | 0.472 (active) | – | 0.0363 (active) | 0.451 (inactive) | 0.86 (inactive) | 1.36 (inactive) | 1.13 (inactive) | 0.0394 (active) | 0.0225
